Targets with the largest changes are over-represented here; the source holds about 21,000 in all.
What follows are targets tested with CC1Cc2ccccc2N1C(=O)C1CCCN(C1)C(=O)CCl (mixture of isomers) [TRIM25 ligand 11 (diastereomer mixture)] (assay: probe-labelled cysteine peptide fold change vs DMSO (competition) (log2 fold change); higher = less target engagement (more negative = stronger competition)). Details: 10 µM; THP-1; incubation time: 4 h.
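Further: competitive chemoproteomic profiling in live THP-1 cells with an iodoacetamide desthiobiotin (IA-DTB) probe, comparing probe-labelled peptide intensities in compound-treated cells against DMSO-treated controls.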

UniProt O43151, sequence (O43151 whole entry): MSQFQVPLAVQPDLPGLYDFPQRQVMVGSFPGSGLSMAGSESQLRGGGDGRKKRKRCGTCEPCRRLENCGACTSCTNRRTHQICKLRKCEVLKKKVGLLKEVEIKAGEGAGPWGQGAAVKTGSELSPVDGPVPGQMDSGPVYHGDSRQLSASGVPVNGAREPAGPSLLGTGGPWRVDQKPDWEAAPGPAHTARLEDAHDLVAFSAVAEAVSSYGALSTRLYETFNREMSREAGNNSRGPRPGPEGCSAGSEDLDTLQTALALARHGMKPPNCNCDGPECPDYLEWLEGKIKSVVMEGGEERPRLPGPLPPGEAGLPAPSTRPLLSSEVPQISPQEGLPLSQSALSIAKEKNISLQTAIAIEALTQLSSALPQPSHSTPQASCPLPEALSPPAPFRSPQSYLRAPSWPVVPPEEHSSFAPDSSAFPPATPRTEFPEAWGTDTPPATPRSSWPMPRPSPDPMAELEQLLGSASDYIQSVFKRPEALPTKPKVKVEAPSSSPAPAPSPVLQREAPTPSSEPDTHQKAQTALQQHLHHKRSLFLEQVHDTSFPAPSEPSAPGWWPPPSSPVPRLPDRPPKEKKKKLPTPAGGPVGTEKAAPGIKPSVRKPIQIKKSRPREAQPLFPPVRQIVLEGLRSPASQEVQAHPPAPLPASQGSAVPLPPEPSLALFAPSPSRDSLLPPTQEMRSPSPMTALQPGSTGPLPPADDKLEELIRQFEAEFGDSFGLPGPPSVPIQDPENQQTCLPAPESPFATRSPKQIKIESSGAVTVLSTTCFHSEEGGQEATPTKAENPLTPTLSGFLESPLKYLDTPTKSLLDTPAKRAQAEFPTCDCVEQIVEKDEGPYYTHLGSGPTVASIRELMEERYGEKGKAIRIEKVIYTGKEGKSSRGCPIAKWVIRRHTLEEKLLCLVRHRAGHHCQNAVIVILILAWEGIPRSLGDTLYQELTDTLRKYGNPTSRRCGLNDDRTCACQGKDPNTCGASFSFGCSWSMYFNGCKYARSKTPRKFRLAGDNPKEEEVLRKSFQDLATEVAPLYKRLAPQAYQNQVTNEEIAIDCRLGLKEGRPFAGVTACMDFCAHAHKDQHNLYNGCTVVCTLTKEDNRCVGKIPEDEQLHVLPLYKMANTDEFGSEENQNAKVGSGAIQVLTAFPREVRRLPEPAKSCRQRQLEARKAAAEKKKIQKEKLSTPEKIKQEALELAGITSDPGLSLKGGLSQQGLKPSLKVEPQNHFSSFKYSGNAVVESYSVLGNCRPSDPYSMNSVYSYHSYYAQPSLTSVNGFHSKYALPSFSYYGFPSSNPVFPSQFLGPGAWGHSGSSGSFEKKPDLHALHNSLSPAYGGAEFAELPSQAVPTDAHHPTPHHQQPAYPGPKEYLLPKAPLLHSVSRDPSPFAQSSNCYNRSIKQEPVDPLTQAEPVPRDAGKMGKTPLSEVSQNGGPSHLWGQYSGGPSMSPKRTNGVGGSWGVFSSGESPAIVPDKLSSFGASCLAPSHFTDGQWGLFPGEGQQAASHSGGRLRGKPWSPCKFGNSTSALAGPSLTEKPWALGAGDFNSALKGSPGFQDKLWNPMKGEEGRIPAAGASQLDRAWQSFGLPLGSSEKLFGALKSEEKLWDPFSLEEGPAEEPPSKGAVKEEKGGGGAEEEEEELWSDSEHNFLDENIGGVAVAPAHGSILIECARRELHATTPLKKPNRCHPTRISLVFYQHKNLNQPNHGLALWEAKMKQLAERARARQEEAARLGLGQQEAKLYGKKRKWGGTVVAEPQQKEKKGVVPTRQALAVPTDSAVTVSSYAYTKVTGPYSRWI
UniProt P50502, sequence (P50502 whole entry): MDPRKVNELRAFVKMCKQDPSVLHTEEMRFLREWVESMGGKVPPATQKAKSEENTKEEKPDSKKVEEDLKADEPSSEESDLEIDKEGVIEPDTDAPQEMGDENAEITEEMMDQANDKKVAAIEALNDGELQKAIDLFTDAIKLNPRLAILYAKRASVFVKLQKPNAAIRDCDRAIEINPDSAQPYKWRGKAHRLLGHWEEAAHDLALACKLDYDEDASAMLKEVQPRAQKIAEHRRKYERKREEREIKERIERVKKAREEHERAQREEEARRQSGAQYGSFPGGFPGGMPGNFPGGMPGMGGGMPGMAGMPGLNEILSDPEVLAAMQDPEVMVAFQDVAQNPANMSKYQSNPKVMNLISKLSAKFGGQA
UniProt Q8N1F8, sequence (Q8N1F8 whole entry, looked up): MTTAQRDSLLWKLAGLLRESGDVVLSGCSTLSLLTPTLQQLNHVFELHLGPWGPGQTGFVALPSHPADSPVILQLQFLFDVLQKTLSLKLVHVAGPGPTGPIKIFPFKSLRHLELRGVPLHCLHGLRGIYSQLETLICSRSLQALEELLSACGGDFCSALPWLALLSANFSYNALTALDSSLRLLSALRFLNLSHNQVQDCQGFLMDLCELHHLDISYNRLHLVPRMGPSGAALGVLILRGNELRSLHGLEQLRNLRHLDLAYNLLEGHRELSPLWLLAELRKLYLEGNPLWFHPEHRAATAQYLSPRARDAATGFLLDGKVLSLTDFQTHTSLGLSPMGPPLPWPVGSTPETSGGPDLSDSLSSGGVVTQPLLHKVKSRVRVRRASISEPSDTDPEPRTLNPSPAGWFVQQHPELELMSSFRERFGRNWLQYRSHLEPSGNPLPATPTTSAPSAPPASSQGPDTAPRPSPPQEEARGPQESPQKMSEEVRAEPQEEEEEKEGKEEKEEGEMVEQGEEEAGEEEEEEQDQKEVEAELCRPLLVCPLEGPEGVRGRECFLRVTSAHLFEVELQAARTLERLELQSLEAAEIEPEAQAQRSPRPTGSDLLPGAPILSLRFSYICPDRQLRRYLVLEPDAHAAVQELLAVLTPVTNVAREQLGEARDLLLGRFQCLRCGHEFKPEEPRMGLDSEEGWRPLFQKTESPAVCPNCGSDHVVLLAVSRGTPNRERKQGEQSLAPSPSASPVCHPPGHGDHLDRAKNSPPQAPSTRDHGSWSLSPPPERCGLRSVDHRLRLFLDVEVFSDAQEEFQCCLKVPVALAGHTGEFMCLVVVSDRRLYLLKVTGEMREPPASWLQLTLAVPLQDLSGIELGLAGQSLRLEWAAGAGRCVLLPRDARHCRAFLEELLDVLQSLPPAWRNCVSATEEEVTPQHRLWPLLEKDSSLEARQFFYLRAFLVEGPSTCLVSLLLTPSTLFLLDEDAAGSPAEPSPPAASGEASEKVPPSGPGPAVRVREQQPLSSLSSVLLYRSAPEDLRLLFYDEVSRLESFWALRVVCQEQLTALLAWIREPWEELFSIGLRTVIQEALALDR
UniProt A2RTX5, sequence (A2RTX5 whole entry, looked up): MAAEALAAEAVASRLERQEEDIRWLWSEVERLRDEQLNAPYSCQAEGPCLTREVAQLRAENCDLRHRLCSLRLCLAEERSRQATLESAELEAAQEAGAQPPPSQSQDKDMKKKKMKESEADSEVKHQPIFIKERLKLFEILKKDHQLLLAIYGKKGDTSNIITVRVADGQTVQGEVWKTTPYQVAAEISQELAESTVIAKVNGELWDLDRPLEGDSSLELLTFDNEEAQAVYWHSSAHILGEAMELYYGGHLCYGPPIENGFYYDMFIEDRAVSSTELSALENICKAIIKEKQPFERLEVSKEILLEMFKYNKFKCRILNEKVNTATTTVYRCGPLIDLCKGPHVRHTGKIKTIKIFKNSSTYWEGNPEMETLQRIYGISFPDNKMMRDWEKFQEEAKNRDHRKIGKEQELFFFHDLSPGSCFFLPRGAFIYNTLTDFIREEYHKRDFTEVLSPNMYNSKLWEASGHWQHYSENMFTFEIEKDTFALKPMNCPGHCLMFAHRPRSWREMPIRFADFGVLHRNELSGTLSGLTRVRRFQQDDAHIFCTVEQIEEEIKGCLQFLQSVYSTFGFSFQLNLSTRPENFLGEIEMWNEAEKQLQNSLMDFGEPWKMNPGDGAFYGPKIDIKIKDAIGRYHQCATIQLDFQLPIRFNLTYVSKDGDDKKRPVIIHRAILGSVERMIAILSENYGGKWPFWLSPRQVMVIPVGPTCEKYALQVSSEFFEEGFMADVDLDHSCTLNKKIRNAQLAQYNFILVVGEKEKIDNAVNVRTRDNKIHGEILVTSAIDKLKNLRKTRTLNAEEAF
UniProt Q8WUH2, sequence (Q8WUH2 whole entry, looked up): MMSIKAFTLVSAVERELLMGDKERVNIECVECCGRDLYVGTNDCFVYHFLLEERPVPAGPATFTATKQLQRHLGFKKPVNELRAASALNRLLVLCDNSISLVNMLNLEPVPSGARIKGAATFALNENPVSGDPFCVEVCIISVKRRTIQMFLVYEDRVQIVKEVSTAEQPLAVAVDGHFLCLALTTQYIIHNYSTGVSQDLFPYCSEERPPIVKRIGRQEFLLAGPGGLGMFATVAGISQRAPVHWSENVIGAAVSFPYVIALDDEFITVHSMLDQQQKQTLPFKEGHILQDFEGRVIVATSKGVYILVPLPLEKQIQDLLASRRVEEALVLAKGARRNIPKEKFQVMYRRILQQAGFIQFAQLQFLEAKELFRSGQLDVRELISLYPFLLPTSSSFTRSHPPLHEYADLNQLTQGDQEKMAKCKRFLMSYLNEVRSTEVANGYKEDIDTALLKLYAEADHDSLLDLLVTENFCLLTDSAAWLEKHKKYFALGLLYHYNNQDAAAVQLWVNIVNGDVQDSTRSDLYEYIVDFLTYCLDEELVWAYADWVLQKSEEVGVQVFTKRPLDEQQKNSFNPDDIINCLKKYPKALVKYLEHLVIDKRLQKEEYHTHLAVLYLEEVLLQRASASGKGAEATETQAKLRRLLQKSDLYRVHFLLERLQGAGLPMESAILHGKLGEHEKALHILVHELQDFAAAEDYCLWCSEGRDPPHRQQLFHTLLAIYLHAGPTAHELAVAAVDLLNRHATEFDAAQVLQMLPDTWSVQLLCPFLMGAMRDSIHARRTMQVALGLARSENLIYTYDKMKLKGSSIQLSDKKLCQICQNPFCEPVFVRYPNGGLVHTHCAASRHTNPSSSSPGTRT

Target	probe-labelled cysteine peptide fold change
TBCD_Q9BTW9_457_GACSVGTNVR (UniProt Q9BTW9)	0.145
THBS1_P07996_754_IPDDRDNCPFHYNPAQYDYDRDDVGDR (UniProt P07996)	0.813
TDRD7_Q8NHU6_284_EDLNQGILQQFEHWPHICTVEK (UniProt Q8NHU6)	0.0148
TET3_O43151_1381_GKPWSPCK (UniProt O43151)	-0.294
THOC2_Q8NI27_743_DALLDHDLALPLCLLMAQQR (UniProt Q8NI27)	0.0629
TLE1_Q04724_47_IKEEFQFLQAQYHSLKLECEK<|>TLE2_Q04725_46_IKEEFQFLQAQYHSLKLECEK (UniProt Q04725+Q04724)	-0.573
TCEAL3_Q969E4_44_TECEGKREDEGEPGDEGQLEDEGSQEK (UniProt Q969E4)	-0.32
SUCLG1_P53597_172_LIGPNCPGVINPGECK (UniProt P53597)	-0.0627
TOP2B_Q02880-2_7_SGGCGAGAGVGGGNGALTWVNNAAK (UniProt Q02880)	-0.0783
TGFBRAP1_Q8WUH2_32_VNIECVECCGR (UniProt Q8WUH2)	-0.0319
SUPT16H_Q9Y5B9_574_INFYCPGSALGR (UniProt Q9Y5B9)	0.121
SSH3_Q8TE77_634_TQAFQEQEQGQGQGQGEPCISSTPR (UniProt Q8TE77)	-0.0571
TIAL1_Q01085_205+209_NCTVYCGGIASGLTDQLMR (UniProt Q01085)	0.161
TADA2B_Q86TJ2_32+35_CTECQDIELCPECFSAGAEIGHHR (UniProt Q86TJ2)	0.502
TMEM94_Q12767_381_CIWGHFLR (UniProt Q12767)	-0.00858

Same assay, conditions: 50 µM; THP-1; incubation time: 4 h

Target	probe-labelled cysteine peptide fold change
TES_Q9UGI8_22_MGLGHEQGFGAPCLK (UniProt Q9UGI8)	-0.176
TANC1_Q9C0D5_800_MDALSCFLIK (UniProt Q9C0D5)	0.0229
ST13_P50502_209_LLGHWEEAAHDLALACKLDYDEDASAMLK (UniProt P50502)	-0.574
TAF2_Q6P1X5_357_CLAQSLAQQFFGCFISR (UniProt Q6P1X5)	-0.862
STK11IP_Q8N1F8_918_NCVSATEEEVTPQHR (UniProt Q8N1F8)	0.108
TARSL2_A2RTX5_546_FQQDDAHIFCTVEQIEEEIK (UniProt A2RTX5)	0.235
TRIP6_Q15654_362+365+368_AYHPGCFTCVVCHR (UniProt Q15654)	0.0784

Source: the supplement of paper PMC12067093, “Discovery and optimisation of a covalent ligand for TRIM25 and its application to targeted protein ubiquitination” (Chemical Science, 2025)
